Reference: PubChem BioAssay
The source made the active and inactive calls. Unless noted, the rule behind the calls is not given here.

Assays:
[1] = system: XIP peptide (Xip251-270) binding; assay: XIP fragment 251-270 binding compounds – biochemical, small-molecule microarray, fluorescence 635/667 nm, 0.1 µg/mL protein, primary screen (AID 1182); settings: fluorescent protein binding, 635 nm, higher = more signal, called active from +8 up or from −8 down
XIP peptide (Xip251-270) = assay: compounds binding XIP fragment 251-270 – biochemical, small-molecule microarray, fluorescence 635/667 nm, 0.5 µg/mL protein, primary screen (AID 1183); settings: fluorescence 635 nm, higher = more signal
[2] = blood-stage malaria parasite viability loss – strain 3D7, DAPI fluorescence, 100 nL, primary screen (AID 1184);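 note: parasites grown inside human red blood cells in medium with human serum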; settings: P. falciparum 3D7 growth, 3 d, higher = more signal
[3] = molecular target: Homeobox protein Hox-A13 (Mus musculus) (UniProt Q62424); assay: disruptors of Hoxa13 oligonucleotide interaction – biochemical, fluorescence polarization, labeled oligonucleotide, primary screen (AID 1185); settings: Hoxa13:DNA binding, 15 min, higher = more signal, called active from +8 up or from −8 down
Homeobox protein Hox-A13 (Mus musculus), sequence (Q62424 whole entry, looked up): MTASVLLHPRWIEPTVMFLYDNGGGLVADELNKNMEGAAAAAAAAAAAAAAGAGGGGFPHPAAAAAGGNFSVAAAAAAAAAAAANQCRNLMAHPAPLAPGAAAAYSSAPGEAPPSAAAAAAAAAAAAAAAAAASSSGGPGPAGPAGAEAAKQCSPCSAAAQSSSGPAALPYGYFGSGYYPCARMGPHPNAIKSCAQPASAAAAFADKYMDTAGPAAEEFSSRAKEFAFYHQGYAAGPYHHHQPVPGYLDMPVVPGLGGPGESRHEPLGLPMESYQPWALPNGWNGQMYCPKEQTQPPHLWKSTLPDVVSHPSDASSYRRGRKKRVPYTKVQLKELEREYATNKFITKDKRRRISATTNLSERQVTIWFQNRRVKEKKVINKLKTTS

[4] = blockers of DNA damage checkpoint Chk1 activation – imaging, HeLa, hydroxyurea, phospho-Chk1 antibody, percent positive cells, primary screen (AID 1186); settings: hydroxyurea-induced phospho-Chk1 immunofluorescence imaging, higher = more signal
[5] = blockers of DNA damage checkpoint Chk1 activation – imaging, HeLa, hydroxyurea, phospho-Chk1 nuclear intensity, primary screen (AID 1187); settings: hydroxyurea-induced phospho-Chk1 immunofluorescence imaging, higher = more signal

Compound | composite z-score [1] | composite z-score (XIP peptide (Xip251-270)) | z-score [2] | z-score [3] | z-score [4] | z-score [5]
C[C@H]1C2[C@H](Cc3ccccc3)NC(=O)[C@]23C(=O)N[C@@H](Cc2ccccc2)C(=O)N2CCC[C@H]2C(=O)NC/C=C/CC/C=C/C3[C@@H]2O[C@]12C (some centres not stated) | 0.182 (inactive) | 0.457 | -2.99 | -7.13 (inactive) | -0.234 (inactive) | -0.437 (inactive)
COCCCNC(=O)[C@@]1(Cc2ccccc2I)c2ccccc2C(=O)N(C2CCCCC2)[C@H]1c1ccc(CO)cc1 | 0.26 (inactive) | 0.744 | -1.99 | -5.35 (inactive) | -0.0463 (inactive) | 0.155 (inactive)
C=CCOC(=O)[C@H]1[C@@H]2C(=O)O[C@@H](c3ccccc3)[C@@H](c3ccccc3)N2[C@@H](c2ccc(OCCOC(=O)[C@H]3C[C@H]4C(=O)NCC(=O)N4[C@H]3c3ccc(O)cc3)cc2)[C@]12C(=O)Nc1ccccc12 | 0.758 (inactive) | 0.81 | -1.56 | -0.844 (inactive) | -0.374 (inactive) | 0.182 (inactive)
C[C@]1(C(=O)O)c2ccccc2C(=O)N(Cc2cc(C(F)(F)F)cc(C(F)(F)F)c2)[C@H]1c1ccc(CO)cc1 | 0.17 (inactive) | 0.816 | 1.06 | -2.61 (inactive) | 0.19 (inactive) | 0.362 (inactive)
CC[C@H]1C2=C3C(CC[C@H]4C(OCc5ccc(F)cc5C(F)(F)F)OC[C@](C)([C@@H]34)N(C(=O)OC(C)(C)C)C2)C(COC(C)=O)C1COC(C)=O (some centres not stated) | 0.28 (inactive) | 0.633 | -1.24 | -3.07 (inactive) | 0.127 (inactive) | 0.294 (inactive)
OCCCc1cc[n+](Cc2cc3c(cc2Br)OCO3)cc1 | 0.0084 (inactive) | 0.579 | -1.96 | -2.45 (inactive) | -0.0355 (inactive) | 0.0561 (inactive)
CC(C)C(=C=CC[C@H](O)c1cccc(OCCO)c1)C[C@H](O)c1ccccn1 | 0.549 (inactive) | 0.806 | -0.991 | -3.81 (inactive) | -0.428 (inactive) | 0.321 (inactive)
CCCCC(=C=CC[C@@H](O)c1ccc(OCCO)cc1)CCO | 0.218 (inactive) | 0.336 | -1.39 | -3.71 (inactive) | 0.102 (inactive) | 0.509 (inactive)
CC(C)(C)OC(=O)N1[C@@H](C=C(Br)Br)COC1(C)C | 5.39 (inactive) | -0.0146 | 0.438 | -0.337 (inactive) | -0.35 (inactive) | -0.129 (inactive)
CCOC(=O)C[C@H]1[C@H](OC(=O)c2ccc(-c3ccccc3)cc2)[C@@H](NC(=O)C2CCCCC2)c2cc(OCCCO)ccc2N1C(=O)Cc1ccc(OC)cc1 | -0.344 (inactive) | -0.355 | -0.0911 | -2.2 (inactive) | -0.0566 (inactive) | 0.295 (inactive)
COc1ccc(CCNC(=O)[C@@H]2c3ccccc3C(=O)N(Cc3cc(F)cc(C(F)(F)F)c3)[C@H]2c2ccc(CO)cc2)cc1 | 0.614 (inactive) | 0.906 | -1.42 | -3.95 (inactive) | -0.0525 (inactive) | 0.275 (inactive)
COC(=O)C[C@H]1O[C@]2(C(=O)N(C)c3ccccc32)[C@@H](C)[C@@H]1[Si](C)(C)c1ccccc1 | -0.182 (inactive) | 0.428 | -1.48 | -7.09 (inactive) | -0.0412 (inactive) | 0.192 (inactive)
CCCCN1CC=CC23O[C@@H]4/C=C\CCC(C)OC(=O)C4[C@H]2C(=O)N(CCO)[C@@H]3C1=O (some centres not stated) | 0.874 (inactive) | -0.629 | -0.165 | -5.58 (inactive) | -0.967 (inactive) | -0.862 (inactive)
COc1cc(CO)cc(I)c1O[C@H]1C=C(C(=O)NCCO)C[C@@H](N(CCN2CCOCC2)C(=O)C2CCCO2)[C@@H]1O (some centres not stated) | 0.0188 (inactive) | 0.0326 | 0.0945 | -1.59 (inactive) | -0.866 (inactive) | -0.723 (inactive)
C=CCNC(=O)[C@@H]1[C@H]2C(=O)O[C@H](c3ccccc3)[C@H](c3ccccc3)N2[C@H](c2ccc(OCCO)cc2)[C@@]12C(=O)Nc1ccc(C#CCNC(N)=O)cc12 | 2.5 (inactive) | 0.561 | 0.175 | -3.63 (inactive) | 0.286 (inactive) | 0.0132 (inactive)
C=C(CCCC)/C(=C/C[C@@H](OC(C)=O)c1ccc(OCCO)cc1)c1cc(C(=O)OC)ccc1OC | 0.952 (inactive) | 0.633 | -3.06 | -4.07 (inactive) | 0.526 (inactive) | 0.765 (inactive)
C[N+](C)(C)CCCC[C@@H]1NC(=O)[C@H]2C[C@@H](C(=O)O)[C@@H](c3ccc(O)cc3)N2C1=O | 0.154 (inactive) | 0.274 | 0.115 | -1.42 (inactive) | -0.349 (inactive) | -0.313 (inactive)
CC[C@@H]1C=C(C(=O)O)[C@H](c2cccc(Cl)c2)N1S(=O)(=O)c1ccc(C)cc1 | 0.415 (inactive) | 0.141 | 1.85 | -3.71 (inactive) | 0.198 (inactive) | -0.141 (inactive)
C=CCNC(=O)[C@H]1[C@@H]2C(=O)O[C@@H](c3ccccc3)[C@@H](c3ccccc3)N2[C@@H](c2ccc(O)cc2)[C@]12C(=O)Nc1ccc(C#CCC(C(=O)OC)C(=O)OC)cc12 | 0.835 (inactive) | 0.764 | -0.214 | -2.88 (inactive) | 0.0976 (inactive) | 0.543 (inactive)
COC(=O)[C@@]1(Cc2ccccc2)[C@H]2c3cc(C(=O)N(C)C)n(CCF)c3C[C@H]2CN1C(=O)c1ccccc1 | 1.3 (inactive) | -0.504 | -0.684 | -4.95 (inactive) | -0.441 (inactive) | -0.748 (inactive)
[N-]=[N+]=NCc1ccccc1[C@H]1OC(c2ccc(OCCCO)cc2)=N[C@@]1(Cc1ccccc1N=[N+]=[N-])C(=O)N1CCOCC1 | -0.185 (inactive) | 0.604 | -2.27 | -1.45 (inactive) | -0.332 (inactive) | 0.0967 (inactive)
COc1ccc(C(O)C2C=CC3C(=O)N(C)C(=O)C3N2Nc2ccccc2)cc1 (configuration not stated) | 0.488 (inactive) | 0.592 | -0.142 | -3.64 (inactive) | 0.158 (inactive) | -0.0307 (inactive)
